Compound activity from PubChem BioAssay.
Most compounds without a hit are left out; they make up all but 3.6% or so of the library.
CendR NRP1 mod = NRP-1/CendR interaction modulation; FAM-RPARPAR peptide binding to NRP-1, fluorescence polarization; inhibition, % at 25 µM; actives 0.85% (n = 360,000);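 active = inhibition or corrected inhibition above about 18%, plus a signal ratio from 0.5 to 1.5, limit read from the data, passing the limit was not always enough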
Myeloid diff 2 = promotes myeloid progenitor differentiation. AID 624256. actives 1% (n = 360,000). calls only at 10 µM. ER-HoxA9 myeloid progenitors, lysozyme-GFP differentiation, flow cytometry;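 active = normalized GFP-positive differentiation at or above the plate's own cutoff, the solvent-only control mean plus 3 SD; inconclusive = no clear call, values can overlap the other calls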;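 note: cells exposed to compound for four days before flow analysis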
FAS TE block = inhibitors of human fatty acid synthase thioesterase domain | P49327 | actives 0.67% (n = 360,000) | inhibition, % at 15 µM | AID 602261 | recombinant FAS-TE, OMFH fluorogenic substrate, fluorescence endpoint;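 active = compounds whose normalised, plate-corrected inhibition of enzyme fluorescence in the single-dose primary screen is 50% or more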;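 note: 0% = DMSO with enzyme and 100% = substrate without enzyme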
CRFR2-BP antag = CRF-BP/CRF-R2 complex antagonism | HEK293 CRF-R2/CRF-BP, CRF-induced calcium fluorescence | inhibition, % at 11.8 µM | actives 0.59% (n = 350,000) | AID 588475;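 active = inhibition of the ligand-induced calcium signal above about 50% at the single tested concentration, limit read from the data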
NadD block = NadD (S. aureus) enzyme inhibition | purified NadD enzyme, colorimetric absorbance read-out | inhibition, % at 20 µM | actives 0.78% (n = 360,000) | AID 602399; in the data active = inhibition above about 26%
Active calls of the source: *; i = inactive; ? = inconclusive; . = not tested or not shown; + = active, no number.

SMILES	CendR NRP1 mod	Myeloid diff 2	FAS TE block	CRFR2-BP antag	NadD block
N#Cc1ccc(CSc2nnc(-c3ccccc3)n2Cc2ccco2)cc1	-9	+	-8	9	3
CC[C@H](C)[C@@H](COC=O)NC(=O)[C@H]1O[C@@H](n2ccc(N)nc2=O)[C@H](O)[C@@H]1O	31*	i	-7	.	-6
Cc1cc(=O)c(C(=O)Nc2ccc(N3CCOCC3)cc2N2CCOCC2)nn1-c1ccccc1Cl	9	i	-4	-10	0
CCOc1ccc(N=C(C)c2ccccc2O)cc1	-10	+	-5	29	0
NC(=S)N/N=C/c1ccccc1OC(=O)/C=C/c1ccccc1	2	i	1	124*	-1
COc1ccc(NS(=O)(=O)c2ccc3c(c2)[C@H]2C=CC[C@H]2[C@@H](c2ccc(C(=O)O)cc2)N3)cc1	-51	i	10	13	30*
Cc1ccc(NC(=O)COC(=O)C2(CC(=O)NC(C)C)CCCC2)cc1C	-15	i	-2	-3	-1
Cc1ccc(/C=N/Nc2nc3ccccc3[nH]2)s1	29*	i	-9	-30	-1
COc1cc2c(cc1OC)C(CNC(=O)C=Cc1cc(OC)c(OC)c(OC)c1)C2 (stereo not drawn)	5	i	-1	15	-6
CCCCOc1ccc(CSC(CC(=O)O)C(=O)O)cc1 (stereo not drawn)	14	i	-12	-10	-1
COCCCNC(=O)c1ccc2sc([C@@H]3O[C@H](CO)[C@H](O)[C@H](O)[C@H]3O)nc2c1	15	i	-9	.	2
CN(C)S(=O)(=O)c1ccc(N2CCCC2)c(C(=O)NC2(C)CCS(=O)(=O)C2)c1 (stereo not drawn)	-3	i	-7	-4	-2
Cn1nnnc1SCc1ccc(CSc2nnnn2C)cc1	-14	i	-9	24	2
CC(C)c1cc(Cn2c3ccccc3c(=O)n2C(C)C)on1	-5	i	-7	.	-6
O=C(COC(=O)c1ccc(CO)cc1)Nc1ccc2ccccc2c1	-8	i	-6	4	10
C#CCOCCOCCOCCNc1nc(N2CCN(C(=O)CCCCCCCCCCNC(=O)Cn3cc(CCCCCN)nn3)CC2)nc(N2CCN(C(=O)CCCCCCCCCCNC(=O)Cn3cc(CCCCCN)nn3)CC2)n1	18*	i	-25	-5	10
CCOc1c2ccc(C(=O)NCCc3cccs3)cc2nn1CC	25*	i	-8	8	3
O=[N+]([O-])C1C(c2ccccc2)C12c1ccccc1-c1ccccc12 (stereo not drawn)	-4	?	27	-7	1
C/C(=N\NC(=O)c1ccc(CSc2nc(C)cc(C)n2)cc1)c1ccco1	-8	i	0	6	-4
CN(C)c1ccc(/C=C/c2nc3ccccc3c(=O)n2-c2ccc(C(=O)O)cc2)cc1	120	+	-35	-24	0
O=C(NCCc1ccccc1)c1ccc2nc(-c3ccco3)c(-c3ccco3)nc2c1	-8	i	5	2	40*
Cc1ccc(OC(=O)N(C)C[C@H]2OCc3cn(nn3)CCCC(=O)N([C@H](C)CO)C[C@@H]2C)cc1	-4	i	-9	8	1
O=C(O)c1ccccc1SC1CC(=O)N(c2ccc3c(c2)OCO3)C1=O (stereo not drawn)	-4	i	-2	6	6
CCOC(=O)[C@@H]1[C@H]2COc3cc(OC)ccc3[C@H]2N2C(=O)N(c3cccc(Cl)c3)C(=O)[C@]12C	-1	i	21	0	-5
Cc1ccc(NC(=O)COC(=O)CCC(=O)c2cccs2)c(C)c1	-6	+	2	12	-3
SMILES	CendR NRP1 mod	Myeloid diff 2	FAS TE block	CRFR2-BP antag	NadD block
CS(=O)(=O)Nc1cccc(NC(=O)C2Cc3c(-c4cccc(F)c4)ccnc3O2)c1 (stereo not drawn)	7	+	1	.	-2
CN1OC[C@@H]2CN(S(=O)(=O)c3cccc4ccccc34)[C@H](c3ccc(-c4ccccc4)cc3)C[C@@H]21	3	i	28	0	6
CN(CC(=O)Nc1ccc(S(=O)(=O)N2CCCC2)cc1)CC(=O)Nc1cccc(F)c1	-6	i	16	-12	-9
CCOc1ccc(OCC)c(NC(=O)C2CCN(S(=O)(=O)c3ccc4c(c3)CC(C)N4C(C)=O)CC2)c1 (stereo not drawn)	8	i	16	11	-3
COC(=O)c1cc(S(=O)(=O)N2CCCCC2)ccc1N1CCOCC1	-3	.	-9	-1	-5
CCCCCCCN1CCC(=O)N([C@H](CO)Cc2ccccc2)CC1	11	i	1	-6	-6
COc1ccc(CNC(=O)c2ccc(Cl)c(S(=O)(=O)N3CCOCC3)c2)cc1OC	6	+	-5	-7	-1
COc1ccc(NC(=O)CSc2nc(O)cc(=O)n2-c2ccc(OC)cc2)cc1	-7	+	-2	-2	-2
CCCCn1c(NC(=O)c2ccccc2Cl)c(C#N)c2nc3ccccc3nc21	-8	+	34	-7	19
CCC(=O)N(Cc1c(C)nn(-c2ccccc2)c1Cl)c1ccc(Cl)cc1	7	i	12	68*	-5
O=c1c(Cl)c2oc3ccccc3nc-2c2ccccc12	92	+	-89	-309	1
COc1ccc(NC(=O)CSc2nc(C3CC3)nc3ccccc23)cc1	-11	+	3	-5	-2
CCN(CC)Cc1ccc(NC(=O)c2sc3cc(Cl)ccc3c2Cl)cc1	-6	+	8	-18	-1
O=C(C[n+]1ccc(C(=O)NCCCO)cc1)c1cccc(Br)c1	4	i	-3	7	-3
Cc1cc[n+](CC(=O)c2cccs2)cc1	10	i	-10	0	1
COC(=O)c1cnc(Oc2ccc(NC(=O)NC(=O)c3ccccc3Cl)cc2)cc1C(F)(F)F	29*	i	-1	10	-2
CCCCCc1ccc(-c2ccc(/C=C/C(N)=O)cc2)nc1	-11	+	-5	3	14
CCCN=C1N/C(=C\c2ccco2)C(=O)N1c1ccccc1	43*	i	-7	-11	3
CCOC(=O)C1CCN(C(=O)c2ccc3c(c2)OCCO3)CC1	14	i	-6	-3	-5
COc1cc(-c2ccc(N3C(c4ccsc4)=Cc4ccccc4C3CC(C)=O)cc2)cc(OC)c1OC (stereo not drawn)	5	i	16	.	20
CC(C)NC(=O)Nc1ccc2c(c1)C(=O)N([C@H](C)CO)C[C@H](C)[C@@H](CN(C)S(=O)(=O)c1ccc(F)cc1)O2	15	i	-10	5	-1
CCOC(=O)Cc1csc(NC(=S)NC(=O)C(C)(C)C)n1	-2	i	1	41	-2
CCc1nnc(NC(=O)CSc2nc(-c3ccc(F)cc3)cc(-c3ccccc3)c2C#N)s1	0	i	0	-5	5
